Screening data (PubChem BioAssay)
Tau ThT inhib = qHTS for Inhibitors of Tau Fibril Formation, Thioflavin T Binding; Potency, µM (doses to about 57.4 µM), for the others: top-dose activity, negative = inhibition, hits mostly inhibitors; Microtubule-associated protein tau (Homo sapiens), P10636; actives 2.1% (n = 270,000); AID 1460, 2008; recombinant tau K18 P301L, heparin-induced fibrillization, ThT fluorescence; note: potency is the fitted concentration of half-maximal effect; nearly all actives have a fitted effect of over 55% in size
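ThT emission at 510 nm, taken 1 hr after adding 30 uM dye, quantifies aggregates formed when 20 uM heparin acts on human tau K18 P301L for 6 hr at 37 C.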
USP1 inh = Inhibitors of USP1/UAF1: Primary Screen. Potency, µM (titrated, usually from 57.1 µM), inactives show at the highest dose activity change, negative = inhibition, actives largely listed as inhibitors. Ubiquitin carboxyl-terminal hydrolase 1 (Homo sapiens), O94782. recombinant USP1/UAF1, Ub-Rhodamine cleavage fluorescence. actives 0.23% (n = 390,000); note: potency is the fitted concentration of half-maximal effect; nearly all actives have a fitted effect of over 60% in size
Target sequence (O94782 whole entry, looked up): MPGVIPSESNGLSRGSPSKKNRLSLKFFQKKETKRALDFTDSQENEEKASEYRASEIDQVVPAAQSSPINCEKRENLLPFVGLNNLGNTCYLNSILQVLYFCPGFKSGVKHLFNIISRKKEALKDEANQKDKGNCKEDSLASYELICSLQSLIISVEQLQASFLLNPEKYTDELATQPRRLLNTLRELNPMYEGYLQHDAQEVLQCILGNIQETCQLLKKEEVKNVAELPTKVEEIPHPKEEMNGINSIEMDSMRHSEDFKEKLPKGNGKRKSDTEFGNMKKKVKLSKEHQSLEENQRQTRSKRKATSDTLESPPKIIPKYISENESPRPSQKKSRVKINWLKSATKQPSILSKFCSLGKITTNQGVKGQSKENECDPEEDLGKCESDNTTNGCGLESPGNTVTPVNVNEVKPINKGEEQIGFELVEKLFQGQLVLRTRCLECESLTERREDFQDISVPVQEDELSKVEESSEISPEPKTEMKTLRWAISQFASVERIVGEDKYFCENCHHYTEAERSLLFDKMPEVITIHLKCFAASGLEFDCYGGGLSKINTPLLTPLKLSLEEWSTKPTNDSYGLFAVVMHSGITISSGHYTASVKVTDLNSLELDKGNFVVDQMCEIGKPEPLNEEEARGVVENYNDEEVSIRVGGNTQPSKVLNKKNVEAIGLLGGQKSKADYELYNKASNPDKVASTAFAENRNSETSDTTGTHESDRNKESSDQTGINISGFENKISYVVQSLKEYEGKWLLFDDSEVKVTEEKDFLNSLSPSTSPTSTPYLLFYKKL
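In this screen, compounds sit with the deubiquitinase complex (1nM) for 15 min at room temperature before Ub-Rho is added at 150nM final. Fluorescence rise is then followed for 6 reads every 60 seconds.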
Tau fluor cs = Counterscreen qHTS for Inhibitors of Tau Fibril Formation, Fluorescence Polarization; tau K18 P301L (four-repeat tau fragment) Alexa594 fluorescence, heparin fibrillization; Potency, µM (titrated, usually from 57.7 µM), for inactives: top-dose activity change, negative = decrease; actives 0.93% (n = 280,000); AID 1463, 2008; note: potency is the fitted concentration of half-maximal effect; nearly all actives have a fitted effect of over 55% in size
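Human K18 P301L tau (15 uM unlabeled plus 0.24 uM Alexa 594-labeled, final) in 100 mM sodium acetate pH 7 was mixed with compound and 20 uM heparin and incubated 6 hr at 37 C.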
Tau FP inhib = qHTS for Inhibitors of Tau Fibril Formation, Fluorescence Polarization. Microtubule-associated protein tau (Homo sapiens), P10636. K18 P301L tau heparin fibrillization, Alexa594 FP, 6 h. Potency, µM (series often up to 57.7 µM), without a hit: top-dose activity, negative = inhibition, hits mostly inhibitors. actives 0.39% (n = 280,000). AID 1468, 2008; note: potency is the fitted concentration of half-maximal effect; nearly all actives have a fitted effect of over 55% in size
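Compound effects on tau fibrillization are measured by Alexa 594 fluorescence polarization (ex 555, em 632 nm). K18 P301L tau is used at 15 uM with 0.24 uM labeled tracer, and 20 uM heparin induces aggregation over 6 hr at 37 C.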
Coupling enz = qHTS Assay for Inhibitors of Fructose-1,6-bisphosphate Aldolase from Giardia Lamblia: Coupling assay counterscreen; actives 0.67% (n = 290,000); coupling enzyme system counterscreen, AmpLite Red fluorescence; AID 2472, 2010; activity change, negative = inhibition, % at 58.2 µM, hits read low; in the data active = activity change below about -30%
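Coupling enzymes only (glyceraldehyde-3-phosphate) + compound, at 57.5 uM final, 10 min RT; add substrate/coupling/AmpLite Red mix, 20 min RT; fluorescence ex 525/em 598 nm. Actives flag coupling-system interference.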
* hit, by the source's call; ? = inconclusive; . = not tested or not shown; [ ] = another dose, or the depositor's remark. Hits are enriched below; roughly 2.3% of the tested compounds scored in any of these assays. Unless noted, calls come from the whole dose curve; as a rule, active = well fitted curve in the direction sought with a large enough effect; inconclusive = small, poorly fitted or top-dose-only effect, or another doubt; inactive = no such curve, though single readings can be large; an effect the other way counts as inactive or inconclusive. % is set by controls: 0 for no effect and ±100 for the full control effect.

SMILES	Tau ThT inhib	USP1 inh	Tau fluor cs	Tau FP inhib	Coupling enz
CC1CCc2c(cc(-c3ccccc3)n2-c2ccc(C(=O)NC(C)C)cc2)C1 (configuration not stated)	?	-3.8%	?	11.2µM*	.
COc1ccc2c(c1OC)C(=O)N1c3ccccc3N=C(c3ccc([N+](=O)[O-])cc3)CC21 (configuration not stated)	20µM*	-10.0%	-26.3%	?	-9.6
O=C(O)c1ccccc1C(=O)c1ccc2c(c1)N(Cc1cccc(F)c1)C(=O)CO2	-5.4%	-25.6%	-8.6%	-1.9%	-41.7*
COc1ccc(OC)c(/C=C/C(=O)N(C)CC(=O)Nc2ccc(N3CCOCC3)cc2)c1	.	-2.5%	.	.	.
COc1ccccc1Nc1nc(-c2ccc3c(c2)NC(=O)CO3)cs1	14.1µM*	-15.9%	11.2µM*[quencher]	5.7%	-6.4
CCc1cc(-c2nc(N)ncc2-c2ccc(Br)cc2)c(O)cc1OC	?	-22.6%	12.6µM*[quencher]	-2.8%	-5.5
O=C(C1=C[C@@H]2[C@H]3C(=O)N(c4ccccc4)C(=O)[C@H]3[C@@H](C(=O)c3ccc(Cl)cc3)N2C=C1)c1ccccc1	14.1µM*	.	?	?	-16.2
COc1ccccc1NC(=O)Nc1ccc(-n2ccc(C(F)(F)F)n2)cc1	?	-22.9%	14.1µM*[quencher]	?	-13.4
COc1ccc(NC(=O)Nc2ccc(N3CCOCC3)c3nonc23)c(OC)c1	?	?	-20.8%	-9.5%	-21.3
O=[N+]([O-])c1cc(C(F)(F)F)cc([N+](=O)[O-])c1NN=C1CCCCC1	12.6µM*	-8.5%	?	?	-6.2
Cc1ccc(-n2nc(-c3ccc(OC(F)(F)F)cc3)cc2N)cc1C	?	-19.4%	11.2µM*[quencher]	8.6%	0.4
Cc1cc(C)cc(NC(=O)Nc2ccc(N3CCCCC3)cc2)c1	?	-23.5%	20µM*[quencher]	10.2%	-1.6
Cc1[nH]c2ccccc2c1/C=N\NC(=O)CNc1ccc2c(c1)OCO2	15.8µM*	-21.5%	?	-1.7%	-1.8
Cc1nnc(N/N=C/c2ccccc2F)n1N	.	-19.9%	.	.	2.4
COC(=O)c1ccc2c(=O)n(CCCCCC(=O)N3CCN(c4cc(Cl)ccc4C)CC3)c(=O)[nH]c2c1	-12.7%	-7.8%	-11.7%	-5.4%	.
Cc1ccc(N=Nc2c(N)nn(-c3ccccc3)c2N)cc1	4.47µM*	-24.0%	?	-6.2%	-1.9
Cc1nc(C)c(CCNS(=O)(=O)c2ccc(F)cc2)s1	2.4%	-9.1%	-0.6%	-6.7%	.
CC1=NN(c2ccccc2)C(=O)/C1=C\C=C\c1ccccc1	28.2µM*	?	?	?	1.7
CN(C)c1ccc(-c2nc(N3CCNCC3)c3ccccc3n2)cc1	14.1µM*	.	?	1.1%	-9.5
O=C(N/C(=C\c1ccc([N+](=O)[O-])cc1)C(=O)N1CCCCC1)c1ccccc1	-13.9%	-12.1%	-19.3%	-1.5%	2.3
Cc1cccc(OCC(=O)N=Nc2c(O)[nH]c3ccc([N+](=O)[O-])cc23)c1	3.98µM*	-17.8%	?	-7.2%	-14.6
CC[C@H]1C(c2cccc(C)c2)=NN(c2ccccc2)[C@@H]1CO	?	.	31.6µM*[quencher]	?	-0.7
CC(=O)c1ccc(NC(=O)COCc2cc(-c3ccc(F)cc3)on2)cc1	?	-19.9%	-12.0%	-7.7%	.
CCOc1cc(/C=N/NC(=O)c2ccc(CN3CCOCC3)cc2)ccc1OC	-10.8%	?	3.0%	-0.8%	4.2
CCOc1ccc(N2C(=O)C(Cl)=C(Nc3ccccc3O)C2=O)cc1	10µM*	-19.6%	?	?	-0.4
SMILES	Tau ThT inhib	USP1 inh	Tau fluor cs	Tau FP inhib	Coupling enz
O=C1NCCCN1Cc1ccc(Cl)cc1	.	?	.	.	-3.9
Cn1c(SCc2ccccc2)nccc1=O	.	-19.2%	.	.	.
CCOC(=O)c1cc(OC(=O)c2ccc(OC)c(OC)c2)n(-c2ccccc2)n1	?	?	-10.4%	0.0%	.
COC(=O)C[C@H](NC(=O)[C@H](C)NC(=O)[C@@H](NC(=O)OCc1ccccc1)C(C)C)C(=O)CF	-2.8%	.	3.1%	-2.0%	.
COC(=O)c1cc(NC(C)=O)ccc1N1CCOCC1	-2.4%	-13.3%	-5.9%	-5.4%	-3.3
CCC(C)C(=O)Nc1nc(C)c(-c2csc(Nc3cc(OC)ccc3OC)n2)s1 (configuration not stated)	?	-33.8%	14.1µM*[quencher]	?	-4.3
CCOc1cc(CNc2ccc(N(C)C)cc2)cc(Br)c1OCC(=O)NC(C)(C)C	7.94µM*	-20.2%	?	15.8µM*	-36.9*
O=C(Nc1ccc(N2CCOCC2)cc1)c1cc2ccccc2o1	5.62µM*	-11.2%	-27.3%	1.7%	-27.2
Cc1cccc(-c2noc(CN(C(C)C)S(=O)(=O)c3ccc(Br)cc3)n2)c1	?	-11.5%	?	-14.8%	.
CCN1CCN(c2cc(C)c3cc(NC(=O)c4cncc(Br)c4)ccc3n2)CC1	?	3.9%	?	?	0.8
CSc1cccc(NC(=O)Cn2c(=O)n(Cc3ccccc3)c(=O)c3sc4ccccc4c32)c1	?	-12.2%	-1.2%	?	.
O=C(O)c1ccc(NC2=C(n3nnc4ccccc43)C(=O)c3ccccc3C2=O)cc1	?	15.8µM*	-20.8%	-13.9%	-32.7*
O=C(O)c1ccccc1C(=O)Nc1n[nH]c(=S)s1	?	-13.5%	-13.7%	?	-70.4*
COC(=O)c1cc(-c2ccc(Cl)cc2)c2c(=O)[nH]c(=O)n(C)c2n1	-13.4%	-20.2%	-2.4%	-5.2%	.
CCN(CC)c1ccc(/C=C2/C(=O)ON=C2C)cc1	8.91µM*	-6.7%	-28.2%	-6.2%	-0.7
O=C(C[n+]1ccc(Cc2ccccc2)cc1)Nc1ccc([N+](=O)[O-])cc1Cl	-17.1%	-22.9%	-11.2%	2.0%	3.6
COc1ccc(/C=C/C(=O)CC(=O)/C=C/c2cccc(O)c2OC)cc1O	1.26µM*	.	8.91µM*[quencher]	-9.3%	-2.5
CC(Oc1ccc(Cl)cc1Cl)C(=O)OCC(=O)c1c(N)n(C)c(=O)n(C)c1=O (configuration not stated)	.	-13.6%	.	.	.
O=C(CSc1n[nH]c(-c2ccccn2)n1)Nc1ccccc1F	.	-23.1%	.	.	-9.3
COc1ccc(-c2nc3c(c(SCC(=O)N4CCCCC4)n2)Cc2cc(Cl)ccc2O3)cc1	-5.1%	-15.1%	-11.9%	3.4%	.
O=C(CSCc1cnn(-c2ccccc2)c1-n1cccc1)NCc1cccc(Cl)c1	-5.5%	-9.7%	-27.2%	-4.4%	.
CCC(C)Nc1nc(-c2ccc3c(c2)NC(=O)CO3)cs1 (configuration not stated)	?	-3.3%	?	-4.3%	-4.6
COc1ccc(-c2[nH]ncc2CN2CCCOc3c(cccc3OC)C2)c(OC)c1	-7.5%	-18.3%	5.0%	5.0%	-0.3
